High-throughput results deposited in PubChem BioAssay by National Center for Advancing Translational Sciences (NCATS).
The list is not random: actives were taken first. Their share in the collection is about 6.9%.
MCF10A rereplic: induces DNA re-replication in MCF 10a normal breast cells; AID 624296; Potency, µM (doses to about 46.1 µM), inactives show at the highest dose activity, positive = re-replication, hits mostly activators; actives 2.9% (n = 350,000); MCF 10A DNA re-replication, Hoechst nuclear intensity, 48 h; also: potency is read from the fitted curve at half-maximal effect; % of control where 0% means no effect; nearly all actives have a fitted effect of over 50% in size
Giardia killer: Giardia lamblia killing | Giardia lamblia trophozoite viability | actives 0.15% (n = 340,000) | activity change, % at 7.66 µM, hits read low; in the data active = activity change below about -80%; inconclusive = between about -30% and that limit;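 also: parasites exposed to compound for two days anaerobically before the ATP read; % is scaled to controls: 0 for no effect and ±100 for the full control effect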
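Media and compound were dispensed first, then trophozoites at 100 cells/well; plates sat 48 hrs at 37 deg C without oxygen before ATP luminescence reagent was added and read after 15-30 min at room temperature.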
KB-V1 cytotox: KB-V1 MDR subline cytotoxicity; KB-V1 MDR cells viability, CellTiter-Glo, 72 h; Potency, µM (highest dose often 46.1 µM), usual class: cytotoxic; actives 3.4% (n = 400,000); also: potency is read from the fitted curve at half-maximal effect; % is scaled to controls: 0 for no effect and ±100 for the full control effect; nearly all actives have a fitted effect of over 60% in size
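KB-V1 MDR subline cells in DMEM (phenol-red free, 10% FBS) exposed to compounds in qHTS concentration series for 72 h at 37 degrees C. Viability read by CellTiter-Glo luminescence; concentration-effect curves fitted after normalization and correction.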
KB-3-1 tox: KB-3-1 parental cell cytotoxicity; KB-3-1 viability, CellTiter-Glo ATP luminescence, 72 h; Potency, µM (titrated, usually from 46.1 µM), actives largely listed as cytotoxic; actives 1.4% (n = 400,000); also: potency is read from the fitted curve at half-maximal effect; % is scaled to controls: 0 for no effect and ±100 for the full control effect; nearly all actives have a fitted effect of over 60% in size
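Using CellTiter-Glo luminescence, growth of non-resistant KB-3-1 adenocarcinoma cells is assessed 72 h after pin-tool compound addition at 37 °C. Normalized responses across the concentration series yield fitted curves.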
S-ASM inh: inhibitors of human secretory acid sphingomyelinase | P17405 | placental ASM, HMU-PC fluorogenic substrate, 60 min | Potency, µM (highest dose often 57.5 µM), for the others: top-dose activity change, negative = inhibition, actives largely listed as inhibitors | actives 0.006% (n = 340,000) | AID 504937; also: potency is read from the fitted curve at half-maximal effect
Target sequence (P17405 47-631 limits assumed): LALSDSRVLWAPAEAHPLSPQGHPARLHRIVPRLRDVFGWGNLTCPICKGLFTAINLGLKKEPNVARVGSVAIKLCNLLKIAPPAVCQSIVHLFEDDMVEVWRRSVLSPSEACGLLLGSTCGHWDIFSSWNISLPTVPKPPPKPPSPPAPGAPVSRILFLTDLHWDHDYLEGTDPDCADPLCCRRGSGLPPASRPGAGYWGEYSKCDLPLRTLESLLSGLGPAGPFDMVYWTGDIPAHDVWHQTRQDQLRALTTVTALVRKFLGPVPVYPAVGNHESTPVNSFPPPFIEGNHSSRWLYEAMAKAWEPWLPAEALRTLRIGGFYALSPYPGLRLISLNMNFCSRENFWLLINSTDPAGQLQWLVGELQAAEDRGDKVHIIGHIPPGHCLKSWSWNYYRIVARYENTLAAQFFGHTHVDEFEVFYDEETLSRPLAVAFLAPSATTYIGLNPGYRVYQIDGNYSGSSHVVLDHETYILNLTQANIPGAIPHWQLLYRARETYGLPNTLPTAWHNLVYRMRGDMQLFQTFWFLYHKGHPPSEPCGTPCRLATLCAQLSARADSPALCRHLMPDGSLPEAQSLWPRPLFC
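Fluorogenic HMU-PC substrate (9 uM final) is turned over by placental ASM in 60 min at 37 C after a 10 min compound preincubation. Reaction ended by alkaline stop (pH 10), with fluorescence read at 386/447 nm.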
SW480 rereplic: inducers of DNA re-replication in SW480 colon cancer cells; SW480 DNA re-replication, Hoechst DNA content imaging, 48 h; Potency, µM (titrated, usually from 46.1 µM), inactives show top-dose re-replication activation, most hits filed as activators; actives 1.8% (n = 340,000); also: potency is read from the fitted curve at half-maximal effect; % of control where 0% means no effect; nearly all actives have a fitted effect of over 55% in size
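Image-based read-out: total Hoechst fluorescence of nuclei (405 nm excitation, 500-530 nm emission), with hits raising the fraction of high-intensity nuclei. SW480 colon cells incubated 48 hr with compounds at 37 C.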
* hit, by the source's call; i = inactive; ? = inconclusive; nt = no result shown. Unless noted, calls follow the shape of the dose curve; as a rule, active = well fitted curve in the direction sought with a large enough effect; inconclusive = small, poorly fitted or top-dose-only effect, or another doubt; inactive = no such curve, though single readings can be large; an effect the other way counts as inactive or inconclusive.

SMILES	MCF10A rereplic	Giardia killer	KB-V1 cytotox	KB-3-1 tox	S-ASM inh	SW480 rereplic
CCN(CC)c1ccc(NC(=O)C2CCN(S(=O)(=O)c3ccc4c(c3)oc(=O)n4C)CC2)c(C)c1	nt	nt	i	i	nt	nt
COc1cccc(/C=N/NC(=O)N/N=C/c2cccc(OC)c2O)c1O	14%	-22	i	i	6%	?
CCC(=O)NC(c1ccc([N+](=O)[O-])cc1)c1c(O)ccc2ccccc12 (centres undefined)	?	-2	i	i	-9%	0%
COc1cc2c(cc1NCc1ccccn1)oc1ccccc12	23µM*	-3	i	i	43%	3%
COC(=O)c1ccc(CSc2ccc3nnc(-c4ccc(OC)c(OC)c4)n3n2)o1	-1%	-1	7.3µM*	i	-14%	-18%
N#CCCn1cc(CNCc2cccnc2)c(-c2ccccc2)n1	nt	-1	i	i	nt	nt
CCOc1cc(S(=O)(=O)NCc2ccc(OC)cc2)c(OCC)cc1-n1cnnn1	?	10	5.2µM*	i	-2%	?
O=C(Nc1nc(COc2ccccc2)cs1)C1CCC1	-1%	13	?	i	-2%	-3%
CCOc1ccc(/C(O)=C2/C(=O)C(=O)N(CCCN3CCOCC3)C2c2ccc(C)cc2)cc1C (centres undefined)	3%	13	i	i	-1%	?
CCCCNC(=O)c1ccc2c(c1)ncn2C1CCCCC1	3%	13	i	i	-2%	-8%
CC(NC(=O)CC(c1ccccc1)c1cc(Cl)ccc1O)c1ccccc1 (centres undefined)	?	7	21µM*	?	-2%	14%
Nc1nc(Cl)nc2c1ncn2C1CC(O)C(CO)O1 (centres undefined)	?	?	?	8.2µM*	0%	?
COc1ccc2nc(SCC(=O)NC(C)(C)C)[nH]c2c1	8.2µM*	3	i	i	-2%	?
COc1ccc(-c2cc(C(F)(F)F)nc(S(=O)(=O)CCCC(=O)Nc3cccc(O)c3)n2)cc1OC	6.5µM*	-5	i	i	5%	?
O=C1c2cccc3c([N+](=O)[O-])ccc(c23)C(=O)N1c1ccc(Cl)cn1	?	1	i	i	-8%	4.1µM*
CCN(Cc1ccccc1)S(=O)(=O)c1ccc(C(=O)N(CCCN(C)C)c2nc3cc(OC)ccc3s2)cc1	16µM*	-1	i	i	-9%	?
O=S(=O)(Nc1ccc2c(c1)OCCO2)c1cccc2cccnc12	-4%	9	16µM*	i	0%	-8%
O=C(O)C1C(c2ccccc2)=C1c1ccc(Br)cc1 (centres undefined)	nt	nt	i	i	nt	nt
Cc1ccc(C)c(N2CCN(C(=O)c3ccc(CS(=O)Cc4cccc(Cl)c4)o3)CC2)c1 (centres undefined)	?	-14	i	i	-4%	-17%
Cc1ccc(S(=O)(=O)NCCC(=O)N2CCN(Cc3ccccc3)CC2)cc1	-4%	2	?	i	5%	10%
CC(=O)Nc1ccc(SCC(CC(C)C)N2CCN(C)CCC2=O)cc1 (centres undefined)	nt	6	nt	nt	nt	nt
O=C(Nc1ccc(Br)cc1)c1cc2ccccn2n1	9%	-14	i	?	0%	24%
COc1ccc(S(=O)(=O)N2CCN(c3cc(-c4ccccc4)nc4ncnn34)CC2)cc1	-3%	3	23µM*	?	-2%	-3%
COc1ccc2cc(CNCCOCCOCCNCc3ccc4cc(OC)ccc4c3)ccc2c1	7.3µM*	6	9.2µM*	7.3µM*	-4%	23%
COc1ccc(-n2nc([N+](=O)[O-])c(=NCCC3=CCCCC3)n2O)cc1	?	-91*	?	i	-12%	8%
COCCCNC(=O)c1cc2c(=O)n3cccc(C)c3nc2n(C(C)C)c1=N	?	-6	i	i	i	2.8µM*
